Test [1] in a line: Nuclear factor erythroid 2-related factor 2/antioxidant responsive element (Nrf2/ARE) small molecule agonists: qHTS cell viability counter screen in human keratinocytes (AID 1919968; active = well fitted curve in the direction sought with a large enough effect in the repeat runs; an effect the other way counts as inactive or inconclusive; also: nearly all actives have a fitted effect of over 55% in size). In outline: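 HaCaT ARE reporter line, 1,500 cells/well; 5 h settle, 37 C/5% CO2; cpd in DMSO pinned; 23 h exposure; CellTiter-Fluor, 1 h; fluorescence.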
A general note: qHTS replaces the single test concentration by a dilution series.

Test [2] in a line: Nuclear factor erythroid 2-related factor 2/antioxidant responsive element (Nrf2/ARE) small molecule agonists: luciferase reporter gene qHTS assay in human keratinocytes (AID 1919969). Also: nearly all actives have a fitted effect of over 35% in size. Also: potency is read from the fitted curve at half-maximal effect. A general note: Reporter assays use an easily measured gene product as a stand-in for the process of interest.
Test [3] concerns the target Gonadotropin-releasing hormone receptor (Homo sapiens) (UniProt P30968). As to the kind of experiment: Human gonadotropin-releasing hormone receptor (GnRHR) small molecule agonists, calcium flux assay in GnRHR-HEK293 cells (AID 1920063). Also: nearly all actives have a fitted effect of over 35% in size. The method, boiled down:
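GnRHR-HEK293, 1500 cells/well, 18 h 37 C/5% CO2; Ca dye 1 h 37 C; cpd pinned (DMSO), agonist mode; kinetic FL 480/540, 3 min, 1 s reads; 15 conc, n=3.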
For orientation: Calcium flux is commonly read through the fluorescence of an indicator in the cells.

In test [4] the target is KiSS-1 receptor (Homo sapiens) (UniProt Q969F8). As to the kind of experiment: Human kisspeptin (KISS1R) small molecule agonists, calcium flux assay in KISS1R-HEK293 cells (AID 1920064; active = well fitted curve in the direction sought with a large enough effect in the repeat runs; an effect the other way counts as inactive or inconclusive). The method, boiled down:
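Stable human KISS1R HEK293 line; 18 h plating, 37 C/5% CO2; calcium dye 1 h 37 C; compound pin transfer; kinetic fluorescence Ex/Em 480/540, 3 min.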

The nature of test [5]: G protein-coupled receptor (GPCR) small molecule agonists, calcium flux assay: HEK293 wild type cell line counter screen (AID 1920065). In outline: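 Kinetic fluorescence at Ex/Em 480/540, recorded every second over 3 min, served as the read-out after compound addition. Each compound was tested at 15 concentrations in triplicate on cells pre-loaded with calcium dye for 1 h.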

Test [6] is described as follows: p53 small molecule agonists, cell-based qHTS assay with human liver microsomes (AID 1963577). The method, boiled down: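 Fluorescence of the beta-lactamase reporter in p53RE-bla cells, detected with LiveBLAzer substrate (2 h, room temperature, dark), served as the read-out after 16 h compound exposure at 37 C with human liver microsomes and NADPH, each 0.5 mg/mL final.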

Test [7] can be described thus: p53 small molecule agonists, cell-based qHTS assay with rat liver microsomes (AID 1963578). In outline:
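Cells carrying a p53 response element–beta-lactamase reporter were plated and rested 5 h, then dosed with compound in DMSO plus rat liver microsomes and NADPH, each at 0.5 mg/mL final. After 16 h at 37 C, LiveBLAzer substrate was added for 2 h.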

The nature of test [8]: p53 small molecule agonists, cell-based qHTS assay with human liver microsomes: qHTS cell viability counter screen (AID 1963579). Also: nearly all actives have a fitted effect of over 45% in size. The method, boiled down:
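Cytotoxicity counter screen: p53RE-bla, 4,000 cells/well; 5 h settle, 37 C/5% CO2; cpd + HLM 0.5 mg/mL + NADPH 0.5 mg/mL (final); 16 h, 37 C; CellTiter-Glo, 30 min RT, luminescence.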

Test [9] in a line: p53 small molecule agonists, cell-based qHTS assay with rat liver microsomes: qHTS cell viability counter screen (AID 1963580). Also: nearly all actives have a fitted effect of over 45% in size. The method, boiled down: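 HCT-116 p53RE-bla, 4,000 cells/well, 5 h pre-incubation; cpd + rat liver microsomes 0.5 mg/mL + NADPH 0.5 mg/mL (final); 16 h, 37 C; CellTiter-Glo, 30 min RT; luminescence.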
A short description of test [10]: p53 small molecule agonists, cell-based qHTS assay (AID 1963582; active = well fitted activation curve with a large enough effect in the signal ratio in the repeat runs, not every such curve was filed as active; the % refers to the signal ratio). In outline: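 Reporter line: p53RE-bla. Pre-incubation 5 h, 37 C, 5% CO2; compound (DMSO, pin tool) 16 h, 37 C; B/G FRET substrate 2 h RT; fluorescence intensity read.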
Test [11] deals with 5-hydroxytryptamine receptor 2A (Homo sapiens) (UniProt P28223). As to the kind of experiment: 5-hydroxytryptamine receptor 2A (HTR2A) small molecule antagonists, cell-based qHTS assay (AID 1963586). Also: nearly all actives have a fitted effect of over 45% in size. In outline:
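Antagonist-mode intracellular calcium assay: DOI (4 nM) added after 5 min compound pre-incubation at room temperature to dye-loaded HTR2A-CHO cells. Fluorescence followed for 3 min, sampled every second.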

For test [12] the target is unchanged. As to the kind of experiment: 5-hydroxytryptamine receptor 2A (HTR2A) small molecule agonists, cell-based qHTS assay (AID 1963587). Also: nearly all actives have a fitted effect of over 30% in size. In outline: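 Kinetic calcium-flux fluorescence (2 min, 1 sec intervals) after compound addition in agonist mode. HTR2A-CHO cells were cultured 18 h, then dye-loaded 1 h at 37 C.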
In test [13] the target is Muscarinic acetylcholine receptor M1 (Homo sapiens) (UniProt P11229). As to the kind of experiment: Cholinergic receptor muscarinic 1 (CHRM1) small molecule antagonists, cell-based qHTS assay (AID 1963588). Also: nearly all actives have a fitted effect of over 40% in size. The method, boiled down:
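CHRM1-CHO calcium-flux assay, antagonist mode. Cells were seeded 18 h, dye-loaded 1 h at 37 C and given compound for 5 min at RT, then acetylcholine was added at 50nM. FDSS fluorescence was read 3 min; 15 concentrations, three runs.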

A short description of test [14]: cAMP Responsive Elements (CRE) small molecule agonists, cell-based qHTS assay (AID 1963590). In outline: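 HEK 293T CRE-bla, 2,000 cells/well, 18 h preincubation 37 C/5% CO2; cpds (DMSO) pinned, 3 h; LiveBLAzer B/G FRET substrate, 2 h RT.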
Test [15] is described as follows: cAMP Responsive Elements (CRE) small molecule antagonists, cell-based qHTS assay (AID 1963591; active = well fitted inhibition curve with a large enough effect in the signal ratio in the repeat runs, not every such curve was filed as active; the % refers to the signal ratio). In outline:
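Beta-lactamase reporter read by FRET substrate (LiveBLAzer B/G) after 2 h at room temperature. CRE-bla HEK293T cells had received compound plus 0.25 uM (final) NKH477 for 3 h at 37 °C.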

Test [16] deals with Beta-2 adrenergic receptor (Homo sapiens) (UniProt P07550). As to the kind of experiment: Adrenergic beta2 receptor (ADRB2) small molecule antagonists, cell-based qHTS assay (AID 1963592). Also: series mostly up to about 92 µM; nearly all actives have a fitted effect of over 50% in size. The method, boiled down: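 Cells (CHO, stable ADRB2 overexpression) incubated 18-20hr at 37C; compounds added from DMSO; agonist mix (1nM isoproterenol, 100uM IBMX, 25uM Ro-20-1724) added; 0.5hr RT; d2-cAMP and anti-cAMP-cryptate added; 1hr RT; 665/615 nm read.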
Beta-2 adrenergic receptor (Homo sapiens), sequence (P07550 whole entry, looked up): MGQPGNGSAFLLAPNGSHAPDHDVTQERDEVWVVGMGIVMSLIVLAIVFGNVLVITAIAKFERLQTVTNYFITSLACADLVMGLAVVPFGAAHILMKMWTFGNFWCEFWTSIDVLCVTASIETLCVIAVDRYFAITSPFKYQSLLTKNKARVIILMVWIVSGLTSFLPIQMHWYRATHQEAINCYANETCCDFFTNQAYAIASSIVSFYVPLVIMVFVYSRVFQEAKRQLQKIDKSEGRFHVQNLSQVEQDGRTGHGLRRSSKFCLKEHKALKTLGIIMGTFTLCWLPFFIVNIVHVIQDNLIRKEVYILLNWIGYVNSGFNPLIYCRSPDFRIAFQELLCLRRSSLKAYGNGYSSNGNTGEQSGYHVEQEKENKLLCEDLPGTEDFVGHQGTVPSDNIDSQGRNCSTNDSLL

The target in test [17] is D(2) dopamine receptor (Homo sapiens) (UniProt P14416). As to the kind of experiment: Dopamine D2 receptor (DRD2) small molecule agonists, cell-based qHTS assay (AID 1963594). Also: nearly all actives have a fitted effect of over 35% in size. The method, boiled down:
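cAMP accumulation in DRD2-HEK293 cells measured by HTRF after 1 h detection; compounds added 10 min before NKH477 (200nM […]) forskolin-analogue stimulation, 30 min at room temperature, with Ro20-1724 present at 0.1 mM final.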

Test [18] shares this target. As to the kind of experiment: Dopamine D2 receptor (DRD2) small molecule antagonists, cell-based qHTS assay (AID 1963595; active = well fitted inhibition curve with a large enough effect in the signal ratio in the repeat runs, with a control signal flat; the % refers to the signal ratio). In outline:
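Readout: HTRF cAMP, cAMP-d2 competing with cellular cAMP for anti-cAMP cryptate, read after 1 h. Cells: DRD2-HEK293. Conditions: 0.1 mM Ro20-1724, 12 nM quinpirole, 200 nM NKH477, 30 min RT.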

Test [19] concerns the target Beta-2 adrenergic receptor (Homo sapiens) (UniProt P07550). As to the kind of experiment: Adrenergic beta2 receptor (ADRB2) small molecule agonists, cell-based qHTS assay (AID 1963593).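 Also: CHO cells stably overexpressing human ADRB2.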 In outline: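 CHO cells stably over-expressing ADRB2 were plated overnight at 37C, then dosed with compounds plus a stimulation mix containing 100uM IBMX and 25uM Ro-20-1724 for 0.5hr at room temperature. cAMP was measured by HTRF competition, 1hr.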

Test [20] is described as follows: p53 small molecule agonists, cell-based qHTS assay: qHTS cell viability counter screen (AID 1963581). Also: nearly all actives have a fitted effect of over 45% in size. The method, boiled down:
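HCT-116 p53RE-bla cells, 4,000/well, plated 5 h before compound pin transfer; 16 h at 37 C; bla substrate 2 h RT; then CellTiter-Glo, 30 min RT, luminescence.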

Several values for one entry are separate records, joined by “and”; a condition that tells them apart may be missing. Equal values may be shown once. Inconclusive results are not listed. Activity calls are given as the source filed them. Unless noted, calls follow the shape of the full dose curve.

Muscarinic acetylcholine receptor M1 (Homo sapiens), sequence (P11229 whole entry, looked up): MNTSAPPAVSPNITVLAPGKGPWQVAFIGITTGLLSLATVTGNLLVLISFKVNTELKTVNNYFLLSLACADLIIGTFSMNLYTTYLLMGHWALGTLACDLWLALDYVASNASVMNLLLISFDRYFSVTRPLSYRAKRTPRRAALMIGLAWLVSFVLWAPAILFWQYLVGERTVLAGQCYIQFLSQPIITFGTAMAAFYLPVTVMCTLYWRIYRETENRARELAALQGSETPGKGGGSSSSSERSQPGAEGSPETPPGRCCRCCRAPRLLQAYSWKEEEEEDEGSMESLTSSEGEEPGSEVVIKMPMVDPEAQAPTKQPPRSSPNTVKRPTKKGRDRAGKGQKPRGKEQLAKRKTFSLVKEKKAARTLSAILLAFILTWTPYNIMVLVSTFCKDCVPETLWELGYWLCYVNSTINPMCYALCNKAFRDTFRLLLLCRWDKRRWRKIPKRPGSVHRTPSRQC
5-hydroxytryptamine receptor 2A (Homo sapiens), sequence (P28223 whole entry, looked up): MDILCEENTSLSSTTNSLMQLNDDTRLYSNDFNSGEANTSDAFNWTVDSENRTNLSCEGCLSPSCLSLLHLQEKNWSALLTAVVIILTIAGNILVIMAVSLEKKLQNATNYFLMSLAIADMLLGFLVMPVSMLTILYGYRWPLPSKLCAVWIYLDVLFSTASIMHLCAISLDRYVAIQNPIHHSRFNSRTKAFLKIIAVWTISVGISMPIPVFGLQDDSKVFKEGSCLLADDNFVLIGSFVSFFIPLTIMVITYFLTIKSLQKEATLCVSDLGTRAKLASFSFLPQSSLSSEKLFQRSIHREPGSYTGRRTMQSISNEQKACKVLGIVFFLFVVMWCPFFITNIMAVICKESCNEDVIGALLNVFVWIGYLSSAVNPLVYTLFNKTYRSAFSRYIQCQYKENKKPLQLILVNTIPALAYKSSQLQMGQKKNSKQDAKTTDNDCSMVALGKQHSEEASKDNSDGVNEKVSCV
KiSS-1 receptor (Homo sapiens), sequence (Q969F8 whole entry, looked up): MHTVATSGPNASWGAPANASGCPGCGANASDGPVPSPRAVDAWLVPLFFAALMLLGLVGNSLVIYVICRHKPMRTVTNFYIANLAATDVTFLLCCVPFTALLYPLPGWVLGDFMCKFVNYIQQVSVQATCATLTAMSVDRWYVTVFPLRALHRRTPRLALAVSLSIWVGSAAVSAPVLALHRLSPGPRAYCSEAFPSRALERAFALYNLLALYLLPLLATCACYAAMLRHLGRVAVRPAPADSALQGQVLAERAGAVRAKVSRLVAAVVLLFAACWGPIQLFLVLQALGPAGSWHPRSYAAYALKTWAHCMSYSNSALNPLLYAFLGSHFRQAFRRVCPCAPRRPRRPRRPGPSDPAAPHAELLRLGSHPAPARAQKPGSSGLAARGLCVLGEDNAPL
Gonadotropin-releasing hormone receptor (Homo sapiens), sequence (P30968 whole entry, looked up): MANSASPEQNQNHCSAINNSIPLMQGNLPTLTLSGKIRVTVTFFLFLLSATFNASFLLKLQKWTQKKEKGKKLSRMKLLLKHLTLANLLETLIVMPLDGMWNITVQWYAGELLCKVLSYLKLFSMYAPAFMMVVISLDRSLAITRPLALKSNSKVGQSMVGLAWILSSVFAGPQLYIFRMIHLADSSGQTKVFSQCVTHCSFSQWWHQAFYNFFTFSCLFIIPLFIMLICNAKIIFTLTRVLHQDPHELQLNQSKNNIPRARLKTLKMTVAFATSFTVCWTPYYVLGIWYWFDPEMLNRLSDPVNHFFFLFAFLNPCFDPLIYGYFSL
D(2) dopamine receptor (Homo sapiens), sequence (P14416 whole entry, looked up): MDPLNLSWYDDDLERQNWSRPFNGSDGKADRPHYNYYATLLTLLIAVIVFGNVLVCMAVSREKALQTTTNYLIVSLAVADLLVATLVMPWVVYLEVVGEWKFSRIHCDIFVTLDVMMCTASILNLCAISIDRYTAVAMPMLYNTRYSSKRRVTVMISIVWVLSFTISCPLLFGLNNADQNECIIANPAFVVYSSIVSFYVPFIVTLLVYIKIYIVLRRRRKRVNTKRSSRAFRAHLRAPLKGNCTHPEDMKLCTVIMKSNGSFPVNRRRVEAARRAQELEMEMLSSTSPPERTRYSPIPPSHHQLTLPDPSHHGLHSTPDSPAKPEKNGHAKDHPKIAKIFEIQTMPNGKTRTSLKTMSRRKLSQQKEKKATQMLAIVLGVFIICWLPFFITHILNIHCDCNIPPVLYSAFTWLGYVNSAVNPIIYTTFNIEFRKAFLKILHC

Consider `c1ccc2ccccc2c1`, for which the Potency entry in [1], in test [2], in [3], in test [4], in [5] and in test [6] was “inactive” each time. For the same compound, the Potency result in [7], in [8], in [9], in [10], in test [11] and in [12] was “inactive” each time. The Potency result in test [13], in test [14], in test [15], in [16], in [17] and in test [18] was “inactive” throughout.
`NNc1ccc(C(=O)O)cc1`: the Potency result in test [1], in test [3], in test [4], in [5], in test [6] and in test [7] was “inactive” each time. Also, the Potency result in test [8], in test [9], in [11], in [12], in test [13] and in test [15] was “inactive” each time. Also, the Potency result in test [16], in test [17] and in [18] was “inactive” throughout. In [2], the Potency is 22 µM (active) and 30.9 µM (active).
Consider `CCCCC(CC)COC(=O)c1ccc(C(=O)OCC(CC)CCCC)cc1` (centres undefined), for which the Potency entry in test [1], in [2], in test [3], in [4], in [5] and in test [6] was “inactive” in each case. Moreover, the Potency entry in test [7], in [8], in [9], in test [10], in [12] and in test [13] was “inactive” each time. Further, the Potency entry in test [14], in test [15], in test [16], in [19], in test [17] and in [18] was “inactive” each time.
Take `CCCCCNCCCCC`: the Potency entry in test [1], in test [2], in [3], in [4], in test [5] and in [6] was “inactive” throughout. Also, the Potency result in [7], in test [8], in test [20], in test [10], in [11] and in test [12] was “inactive” each time. The Potency entry in [13], in [14], in [15], in test [16], in test [19] and in test [17] was “inactive” in each case. Besides, in test [18], the Potency result was “inactive”.
As for `OCC(O)CS` (centres undefined), the Potency result in test [1], in test [2], in test [3], in [4], in test [5] and in test [6] was “inactive” each time. The Potency result in test [7], in test [8], in test [9], in test [20], in test [11] and in test [12] was “inactive” in each case. For the same compound, the Potency result in test [13], in [14], in [15], in [16], in test [17] and in test [18] was “inactive” each time.
In the case of `CCOC(=O)/C=C\C(=O)OCC`, the Potency result in test [1], in test [2], in test [3], in test [4], in [5] and in [6] was “inactive” each time. Besides, the Potency result in test [7], in [8], in [20], in test [10], in test [11] and in [12] was “inactive” in each case. Also, the Potency result in test [13], in test [14], in [15], in test [16], in test [19] and in [17] was “inactive” each time. In addition, the Potency result in [18] is “inactive”.
For `C[C@]12CC[C@@H]3c4ccc(O)cc4CC[C@H]3[C@@H]1CC[C@H]2O`, the Potency entry in test [1], in test [2], in test [3], in test [4], in test [5] and in test [6] was “inactive” in each case. The Potency result in [7], in [8], in test [9], in test [20], in test [14] and in test [15] was “inactive” in each case. Moreover, the Potency result in test [16], in [19], in test [17] and in test [18] was “inactive” each time.

These data come from PubChem BioAssay (Tox21).
